Results reported in PubChem BioAssay (NCI).
This is part of a sample that, as a whole, favours compounds with a hit. Of some 79,000 tested, about 15% had one in any assay. Activity calls are given as the source filed them. No stated cut-off is given here; in the data, active means growth inhibition above about 70%; inactive means the rest.

How the values were obtained:
[1] = NCI Yeast Anticancer Drug Screen. Data for the rad50 strain (AID 155);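 further: 0% = growth of vehicle-only cultures of the same strain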; conditions: S. cerevisiae rad50 strain growth inhibition; at 50.0 µM; stronger effect = higher value
How it was run: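 DNA repair mutant yeast, compound exposure, growth read-out; inhibition is taken relative to vehicle.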

[2] = NCI Yeast Anticancer Drug Screen. Data for the mec2-1 strain (AID 157); conditions: S. cerevisiae mec2-1 strain, at 50.0 µM, stronger effect = higher value
How it was run: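 Cells of the genetically defined mec2-1 yeast strain are incubated with test compound. Inhibition of growth is calculated against vehicle-treated controls.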

[3] = NCI Yeast Anticancer Drug Screen. Data for the sgs1 mgt1 strain (AID 161);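 further: 0% = growth of cultures given vehicle only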; conditions: S. cerevisiae sgs1 mgt1 strain, at 50.0 µM, stronger effect = higher value
How it was run: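 Mutant yeast exposed to compound; growth scored against vehicle-only wells.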

[4] = NCI Yeast Anticancer Drug Screen. Data for the cln2 rad14 strain (AID 165);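 further: 0% = growth equal to vehicle treated cultures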; conditions: S. cerevisiae cln2 rad14 strain, at 50.0 µM, stronger effect = higher value
How it was run: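 The screen exposed genetically defined yeast (cln2 rad14) to test compounds and scored growth inhibition relative to vehicle-treated controls.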

[5] = NCI Yeast Anticancer Drug Screen. Data for the bub3 strain (AID 167); conditions: S. cerevisiae bub3 mutant strain, at 50.0 µM, stronger effect = higher value
How it was run: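 In this screen, a yeast mutant lacking normal mitotic checkpoint function is challenged with compound. Relative growth versus vehicle gives the inhibition value.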

[6] = NCI Yeast Anticancer Drug Screen. Data for the mlh1 rad18 strain (AID 175); conditions: S. cerevisiae mlh1 rad18 strain growth inhibition; at 50.0 µM; stronger effect = higher value
How it was run: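 Compound-treated yeast growth, normalised to vehicle controls. Strain bears defined DNA repair mutations.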

Measured: growth inhibition

CCCC1(CCC)OC(=O)C(CC)(CC)C(=O)O1
inactive: [1] -10.8% | [2] -3.2% | [3] -1.6% | [4] -23.2% | [5] 14.1% | [6] -6%

Cc1nc2ccc(-c3ccccc3)cc2nc1C
inactive: [1] -9.25% | [2] 5.7% | [3] -20.9% | [4] 4.45% | [5] -5.05% | [6] 3.7%

CN(C=O)c1ccc2c(c1)C(=O)c1ccccc1-2
inactive: [1] 11.7% | [2] 2.1% | [3] 0.1% | [4] 4.2% | [5] -0.3% | [6] 9.55%

CNC(=O)C1NCCc2cc(OC)c(OC)cc21 (configuration not stated)
inactive: [1] 21.9% | [2] -22% | [3] 20.7% | [4] 13.2% | [5] 10.4% | [6] 20.6%

COc1ccccc1/C(=N\OCCC(=O)O)c1cccs1
inactive: [1] 2.15% | [2] -0.95% | [3] 5.95% | [4] 0.65% | [5] -1.25% | [6] -51.1%

COc1ccc(-c2c3c(n(C4OC(COC(C)=O)C(OC(C)=O)C(OC(C)=O)C4OC(C)=O)c(=S)c2C#N)CCCC3)cc1 (configuration not stated)
inactive: [1] -17.9% | [2] -13.2% | [3] 3.4% | [4] 2.05% | [5] -1.95% | [6] -5%

Cc1ccc(S(=O)(=O)NNS(=O)(=O)c2ccc(C)cc2)cc1
inactive: [1] 5% | [2] 9.6% | [3] 26.9% | [4] -5.95% | [5] 12.7% | [6] 17.2%

Nc1nc2nc(-c3ccccc3)[nH]c2c(=O)[nH]1
inactive: [1] -3.7% | [2] 6.75% | [3] -0.15% | [4] -52.2% | [5] -15.1% | [6] -12.4%

C=C(C)CCCCCCCCC
inactive: [1] -4.8% | [2] -5.8% | [3] 17.6% | [4] 1.4% | [5] 3% | [6] -3.25%

O=C(O)c1ccc[n+](Cc2ccccc2)c1
inactive: [1] 4.9% | [2] 12.6% | [3] -5.15% | [4] -8.2% | [5] -5.95% | [6] 2.15%

O=[N+]([O-])C(=C(N1CCCCC1)N1CCCCC1)/C(Cl)=C(\Cl)Br
inactive: [1] -31.5% | [2] 11.2% | [3] 2.7% | [4] -2% | [5] -7.15% | [6] -1.45%

O=C(Nc1c[nH]c(=O)[nH]c1=O)Oc1ccccc1
inactive: [1] -5.65% | [2] -6.7% | [3] -4.8% | [4] -1% | [5] -50% | [6] 5.05%

O=C(N/N=C/c1ccc(Cl)c([N+](=O)[O-])c1)C(O)(c1ccccc1)c1ccccc1
inactive: [1] 10.2% | [2] -2.7% | [3] 12.4% | [4] -4.45% | [5] -1% | [6] -19.1%

COc1ccc2c3c(ccc2c1)C1C(=O)OC(=O)C1CC3 (configuration not stated)
inactive: [1] -2.6% | [2] 8.6% | [3] 6.5% | [4] -36.6% | [5] -5.95% | [6] 11.2%

CCN1C2=NCCN2C(=O)c2ccccc21
inactive: [1] -0.8% | [2] -11.2% | [3] 15.9% | [4] 15.1% | [5] 8.25% | [6] 13.4%

CCC(C)(O)C(=O)O (configuration not stated)
inactive: [1] 9.8% | [2] -9.4% | [3] -32.4% | [4] -4.75% | [5] -13.3% | [6] -15.2%

COC(=O)/C(=C/c1ccccc1)N(C(C)=O)C(C)=O
inactive: [1] 0.05% | [2] -1.6% | [3] 10.3% | [4] -1.5% | [5] 13.4% | [6] 8.5%

Cc1ccc(S(=O)(=O)N/N=C/c2oc(-c3ccncc3)c(-c3ccncc3)c2[N+](=O)[O-])cc1
inactive: [1] -1.15% | [2] 10.8% | [3] 17.4% | [4] 27.8% | [5] -11.5% | [6] 17.1%

c1ccc(SCCc2ccncc2)cc1
inactive: [1] 25.1% | [2] 23.8% | [3] 29.7% | [4] -9.65% | [5] 3.85% | [6] 19.6%

O=C(C/C(=C/c1ccccc1)[N+](=O)[O-])c1ccccc1
active: [1] 99.2% | [2] 99.2% | [3] 99.3% | [4] 98.8% | [5] 99% | [6] 98.8%

CC1=NNC(=O)CC1C(O)c1ccc(F)cc1 (configuration not stated)
inactive: [1] -33.5% | [2] 1.4% | [3] -10.1% | [4] -2.35% | [5] 0% | [6] -1.85%

CCC(C(=O)O)C(C)(C)O (configuration not stated)
inactive: [1] -10.8% | [2] -11.1% | [3] -7.95% | [4] 7.05% | [5] -0.85% | [6] -15.3%

CC1c2ccc3ccccc3c2C(=O)c2cccc(Cl)c21 (configuration not stated)
inactive: [1] 0.45% | [2] 31.9% | [3] 14.7% | [4] -42.6% | [5] -5.65% | [6] -1.65%

Nc1nnc2nc(C(C(=O)c3cccc(O)c3)c3nc4nnc(N)n4[nH]c3=O)c(=O)[nH]n12
inactive: [1] 8.65% | [2] 0% | [3] -7.05% | [4] 4.7% | [5] 1.2% | [6] 1.05%

N#CC1CCCC(CBr)C1 (configuration not stated)
inactive: [1] -24.9% | [2] -43% | [3] -20.5% | [4] -23.7% | [5] -9.05% | [6] -26.7%

CN(C)CCCNC(=O)/C=C\C(=O)O
inactive: [1] 5.8% | [2] 3.9% | [3] 0.15% | [4] -4.9% | [5] 2.6% | [6] -6.15%

CCOC(=O)c1nc2ccccc2nc1Nc1ccc(F)cc1
inactive: [1] -2.35% | [2] -7.5% | [3] 1.75% | [4] 1.05% | [5] -21.1% | [6] -38%

O=[N+]([O-])c1ccc(S(=O)(=O)/N=C/c2ccccc2)cc1
inactive: [1] 2.2% | [2] 9.25% | [3] 8.75% | [4] 14.7% | [5] 14.4% | [6] 12.3%

CC(=O)COc1ccccc1[N+](=O)[O-]
inactive: [1] 9.65% | [2] 0% | [3] 8.15% | [4] 8.95% | [5] 1.3% | [6] 15.8%

CC(=N\N=C(N)N)/C(N=Nc1ccc(S(N)(=O)=O)cc1)=N\N=C(N)N
inactive: [1] -0.75% | [2] 5.55% | [3] 19.4% | [4] -45.6% | [5] -0.55% | [6] 21.3%

CC[C@]12CCCN3CCc4c(n(c5ccccc45)C(=O)C1)[C@@H]32
inactive: [1] -25.9% | [2] -23.2% | [3] -49.1% | [4] 29.4% | [5] -25.6% | [6] 31.1%

CCN(CC)c1ccc(N=C2C=C(C(=O)Nc3ccccc3OC)C(=O)c3ccccc32)c(C)c1
inactive: [1] -24.6% | [2] -28.6% | [3] -12.7% | [4] 5.25% | [5] -2.6% | [6] -16.5%

CCCCCCC(=O)N1SC(NC(=O)OC)=Nc2ccccc21
inactive: [1] 5.55% | [2] 7.3% | [3] 27.6% | [4] 36.5% | [5] 69.7% | [6] 41%

Cc1ccsc1/C=N/Nc1ncccn1
inactive: [1] 16.1% | [2] 10.7% | [3] 23.4% | [4] 3.7% | [5] 13.9% | [6] 24.1%

CCOCCOCCOCc1nc(C#N)c(N)o1
inactive: [1] -35.6% | [2] -23.3% | [3] -27.8% | [4] -14.8% | [5] -30.5% | [6] -63.4%

S=c1nc[nH]c2c1ncn2Cc1ccccc1
inactive: [1] 5.55% | [2] 4.25% | [3] -14.3% | [4] 1.3% | [5] 4.9% | [6] 2.35%

Cc1ccccc1[B-]12OCC[N+]1(CNC(=O)c1ccccc1O)CCO2 (configuration not stated)
inactive: [1] 26% | [2] -2.1% | [3] 3.5% | [4] 16.6% | [5] 1.35% | [6] 8.5%

Cn1c2c(c3ccccc31)=NN1CCN=C1N=2
inactive: [1] 11.2% | [2] -2.95% | [3] -0.15% | [4] -28.2% | [5] 17.2% | [6] 4%

O=CCCC1CCCCC1
inactive: [1] 4.75% | [2] 1.5% | [3] -4.55% | [4] -17.4% | [5] 13.1% | [6] -5.7%

CCOC(=O)Nc1cc2c(c(N)n1)N=C(c1ccc(OC)cc1)CN2
inactive: [1] 33.1% | [2] -6.75% | [3] 24.5% | [4] 30% | [5] 21.5% | [6] 11.2%

COC(=O)CC1C(OC)OC23CCC1C2(C)CCC1C3CCC2CC(OC3CCCCO3)CCC21C (configuration not stated)
inactive: [1] 19.1% | [2] 1.15% | [3] 9.55% | [4] 12.6% | [5] 3.2% | [6] 18.3%

NC1=NS(=O)(=O)Nc2nc(-c3ccc([N+](=O)[O-])cc3)[nH]c21
inactive: [1] -43% | [2] -45.8% | [3] -53% | [4] -22.4% | [5] -38.2% | [6] -45%
